The source of these data is PubChem BioAssay (NCI).

What all share (assay): NCI-60 one-dose screen, 48 h (100 = growth as untreated, 0 = no growth, -100 = all killed)
What all share (conditions): 10 µM unless noted

The subject of test [1] is SR leukemia.
In test [2] the test system is RPMI-8226 leukemia.
Test [3] has as its system OVCAR-8 ovarian.
The subject of test [4] is OVCAR-5 ovarian.
Test [5] deals with OVCAR-4 ovarian.
Test [6] has as its system SK-OV-3 ovarian.
The subject of test [7] is IGROV1 ovarian.
The test system of test [8] is HS 578T breast.
The test system of test [9] is NCI/ADR-RES ovarian.
Test [10] deals with T-47D breast.
The subject of test [11] is BT-549 breast.
The subject of test [12] is MDA-MB-435 melanoma.
The subject of test [13] is SW-620 colon.
Test [14] deals with MCF7 breast.
The test system of test [15] is HCT-116 colon.
The test system of test [16] is HCC-2998 colon.
Test [17] deals with KM12 colon.

About 83,000 compounds went through this panel and 20% of them were active in at least one assay; those are over-represented in the sample as a whole.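 Note: values are percent growth. 100 is the growth of untreated cells, values between 100 and 0 indicate rising inhibition; between -100 and 0 indicates cell death.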 A number with no mark means an inactive call. Active and inactive are the calls of the source. The calls were made as follows: active = growth percent below 10; inactive = the rest.

Consider `Cc1cc2nc(C(Cl)Cl)nc(-c3cccs3)n2n1`, for which the growth in test [1] is 48.3%; in test [2], -23.4% (active); in test [3] it was 35%; in test [4], 3.63% (active); in [5], 14.9%; in test [6], 14.7%. Moreover, the growth was 43.2% in test [7]; 3.9% (active) in test [8]; 13.7% in test [9]; 30.6% in [10]; 74.1% in [11]; 26.3% in test [12]. Besides, the growth was 10.9% in test [13]; 12.1% in test [14]; 12.2% in test [15]; -54.4% (active) in [16]; -26.4% (active) in test [17].

On to `COc1ccc(-n2c(/C=C3\C(=O)Nc4ccccc43)ccc2CO)cc1`, for which the growth in [1] is 105%; in [2], 94.6%; in [3], 102%; in test [4] it was 107%; in [5], 92.6%; in [6], 105%. Further, the growth is 98.5% in [7]; 106% in test [8]; 102% in [9]; 88.8% in test [10]; 100% in [11]; 94.8% in test [12]. The growth in test [13] is 98.6%; in [14], 93.3%; in test [15] it was 95.6%; in test [16], 113%; in test [17], 19.3%.

As for `N#Cc1c(-c2cccs2)cc(-c2cnccn2)nc1SCC(=O)Nc1ccc(Br)cc1`, the growth in [1] is 79.5%; in test [2], 99.5%; in test [3], 94.6%; in [4], 86.7%; in [5], 73.8%; in [6], 97.6%. In addition, the growth in [7] is 64.8%; in test [8], 68.6%; in [9] it was 85.8%; in test [10] it was 96.2%; in test [11] it was 65.4%; in test [12], 74.4%. In addition, the growth in [13] is 77.3%; in test [14] it was 66.6%; in test [15], 69%; in test [16], 99.7%; in test [17], 97.7%.

Take `Nc1nc(-c2cccc([N+](=O)[O-])c2)c(N=Nc2ccccc2)s1`: the growth in test [1] is 56.1%; in test [2], 52.9%; in [3], 58.2%; in test [4], 79.4%; in [5], 59.2%; in test [6], 62.3%. Also, the growth in test [7] is 82.5%; in test [8], 70.4%; in test [9] it was 54.9%; in test [10], 40.5%; in [11], 73.2%; in test [12] it was 64.9%. The growth in [13] was 64.9%; in test [14] it was 51.9%; in test [15], 54.8%; in [16] it was 71.6%; in test [17], 44%.

With `Cc1ccc(C2=Nn3c(nnc3-c3ccccc3)SC2)cc1`, the growth is 14% in test [1]; 23.1% in test [2]; 25.9% in [3]; 62.9% in test [4]; 67.3% in test [5]; 24.7% in test [6]. Further, the growth in test [7] is 49.5%; in test [8], 19.6%; in test [9] it was 14.1%; in test [10], 29.2%; in test [11], 22.5%; in test [12], -22.2% (active). Besides, the growth in test [13] was 13.3%; in test [14], 16.4%; in [15] it was 17.7%; in test [16], 39.9%; in test [17], 36.4%.

Consider `N#Cc1cccc(CN2CCC3=C(C2)C(=O)N(Cc2ccc(Cl)cc2)C2=NCCCN23)c1`, for which the growth was 27.6% in test [1]; 18.7% in test [2]; 21.5% in test [3]; 38.7% in test [4]; 20.8% in [5]; 35.9% in [6]. Further, the growth is 48.2% in [7]; 50.5% in test [8]; 13.4% in test [9]; 21.2% in test [10]; 64% in [11]; 20.3% in [12]. For the same molecule, the growth in test [13] is 36.1%; in test [14], 14.2%; in test [15], 22.5%; in test [16] it was 24.5%; in test [17] it was 38.8%.

For the molecule `C[C@@H]1C[C@H]2C(=O)O[C@@H](C)C(NC(=O)[C@H](Cc3cc(F)cc(F)c3)NC(=O)Nc3ccc(Cl)cc3F)C(=O)N3CCC[C@H]3C(=O)N3CCCC[C@H]3C(=O)N[C@@H](CO)C(=O)N2C1` (some centres undefined), the growth is 31.2% in test [1]; 14.9% in [2]; 21.9% in test [3]; 35.3% in test [4]; 22.6% in test [5]; 22.1% in [6]. Further, the growth is 47.9% in test [7]; 33.4% in test [8]; 47.5% in test [9]; 34.4% in test [10]; 35.3% in test [11]; 19.5% in [12]. Further, the growth in test [13] was 39.9%; in [14], 16.1%; in [15], 9.85% (active); in test [16], 26%; in test [17], 42%.

Regarding `CCNC(=O)N1CCc2cc(OC)c(OCCc3ccc(OC)cc3)cc2C1c1ccc(OC)cc1C` (centres undefined), the growth is 4.44% (active) in test [1]; 13.6% in [2]; 27.6% in test [3]; 35.9% in test [4]; 50.3% in test [5]; 45.9% in test [6]. For the same molecule, the growth in [7] is 27.8%; in test [8] it was 1.32% (active); in [9], 12.3%; in [10], 42.3%; in [11] it was 22.9%; in test [12], 11.4%. Further, the growth in test [13] was 21.9%; in test [14] it was 21.5%; in [15], 10.5%; in test [16], 19.5%; in [17], 24.1%.

`COc1ccc(/C=N/NC(=O)c2cn(C3CC3)c3c(OC)c(N4CC5CCCNC5C4)c(F)cc3c2=O)cc1` (centres undefined): the growth in test [1] is -3.21% (active); in test [2], 64.2%; in [3] it was 94.8%; in test [4], 97.5%; in test [5], 87.9%; in [6], 102%. For the same molecule, the growth in [7] is 75.3%; in test [8], 99.1%; in test [9], 91%; in test [10], 85.9%; in [11] it was 112%; in test [12] it was 100%. The growth was 92.1% in test [13]; 70.8% in test [14]; 53.6% in test [15]; 95.4% in test [16]; 99.7% in test [17].

For the molecule `Cc1ccc2sc3c(c2c1)OC(N)=C(C#N)C3c1cccc(F)c1` (centres undefined), the growth in [1] is 9.55% (active); in [2] it was 14.4%; in test [3], 4.8% (active); in test [4] it was 14.4%; in test [5], 20.3%; in test [6], 22.5%. Moreover, the growth was 18.8% in [7]; 5.7% (active) in test [8]; 5.79% (active) in test [9]; 35.5% in test [10]; -6.44% (active) in test [11]; -28.6% (active) in test [12]. Also, the growth in test [13] is 15.2%; in test [14], 15.2%; in [15], -24.6% (active); in test [16], 6.17% (active); in [17] it was 2.9% (active).

For `CCc1cccc2c3c(sc12)C(c1ccc(OC)cc1)C(C#N)=C(/N=C/c1ccc(Cl)cc1)O3` (centres undefined), the growth is 1.27% (active) in [1]; 10.9% in test [2]; 21.8% in test [3]; 45.7% in test [4]; 73.9% in [5]; 40.4% in test [6]. Besides, the growth was 42.6% in test [7]; -7.21% (active) in test [8]; 0.0091% (active) in test [9]; 12.9% in test [10]; 29.8% in test [11]; -47.2% (active) in [12]. The growth in [13] was 39.4%; in [14], 19.3%; in test [15], 13%; in test [16], 20%; in [17], 22.7%.

As to `CCCCc1nc(/C=N/Nc2nc(Nc3ccccc3)nc(Nc3ccc(S(N)(=O)=O)cc3)n2)c(Cl)[nH]1`, the growth was 11.5% in test [1]; 96.7% in [2]; 90% in [3]; 102% in [4]; 80.6% in [5]; 114% in [6]. Further, the growth in test [7] is 98.4%; in [8] it was 77.8%; in [9], 108%; in test [10] it was 14.9%; in [11], 47.9%; in test [12], 90.3%. Moreover, the growth in [13] is 75.1%; in test [14] it was 46.8%; in [15], 90%; in test [16], 70.4%; in [17], 103%.

As to `CCOC(=O)c1c(Nc2ccccc2)nn2c(-c3ccc(Cl)cc3)ccnc12`, the growth in test [1] is 72.7%; in test [2], 91.7%; in [3], 80.6%; in test [4], 87.2%; in [5] it was 66.5%; in test [6], 75.4%. Also, the growth is 80.5% in [7]; 72.6% in test [8]; 63.6% in test [9]; 64.2% in [10]; 103% in test [11]; 84.2% in test [12]. For the same molecule, the growth in test [13] was 84.2%; in test [14], 81.3%; in test [15], 61.1%; in test [16], 91%; in test [17] it was 89.1%.

Take `COc1ccc(-c2nc3cc(Cl)c(Cl)cc3n2CC(=O)N=Nc2c(O)[nH]c3ccc(OC)cc23)cc1`: the growth was 60.6% in test [1]; 55.1% in test [2]; 74.5% in test [3]; 49.7% in test [4]; 40.4% in test [5]; 86.2% in [6]. For the same molecule, the growth is 29.5% in test [7]; 47.7% in [8]; 30.9% in test [9]; 37.2% in [10]; -6.95% (active) in test [11]; 56.4% in test [12]. Further, the growth was 61.4% in test [13]; 67.6% in test [14]; 39.7% in [15]; 52.8% in test [16]; 71.3% in test [17].

Regarding `CN1CCN(c2nc(-c3csc(-c4ccccc4)n3)cc3ccccc23)CC1`, the growth in [1] is -20.7% (active); in [2], 14.1%; in [3], 62.4%; in [4], 59.4%; in [5], 72.7%; in [6], 81.8%. In addition, the growth in test [7] is 26.2%; in test [8], 60.6%; in test [9], 65.8%; in test [10] it was -23.3% (active); in [11], 96.2%; in test [12], 7.31% (active). The growth in test [13] is -19.1% (active); in test [14], 9.31% (active); in [15], 2.27% (active); in test [16], -84.7% (active); in test [17] it was 18.7%.

On to `Cc1ccc(-n2cc(/C=N/NC(=O)c3nc(N)n[nH]3)c(-c3ccc(S(C)(=O)=O)cc3)n2)cc1`, for which the growth in [1] is 79.3%; in test [2], 100%; in [3], 100%; in test [4], 105%; in test [5], 101%; in test [6], 104%. The growth is 98.4% in [7]; 108% in test [8]; 100% in [9]; 97.5% in [10]; 101% in test [11]; 87.9% in test [12]. Further, the growth in test [13] is 93.3%; in test [14] it was 94.2%; in test [15], 104%; in test [16] it was 115%; in test [17], 105%.

Consider `Cc1cc(C)c(N2C(=O)CC(Nc3ccc(Cl)cc3Cl)C2=O)c(C)c1` (centres undefined), for which the growth in test [1] is 97.5%; in test [2] it was 99.9%; in test [3], 101%; in test [4], 100%; in test [5], 102%; in test [6] it was 108%. The growth was 104% in [7]; 95.8% in test [8]; 107% in [9]; 93.7% in test [10]; 112% in test [11]; 102% in test [12]. Moreover, the growth is 102% in [13]; 91% in test [14]; 104% in [15]; 118% in test [16]; 105% in test [17].
